According to PubChem BioAssay:
Results filed as inconclusive are left out. Activity calls are given as the source filed them.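 The calls were made as follows, unless noted: active = efflux inhibition above 0.42, the validation set average plus 4 SD; inconclusive = no clear call, values can overlap the other calls; inactive = the rest.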

How the values were obtained:
[1] = rapamycin-like changes in RPL19A-GFP expression – cell-based, S. cerevisiae, multiplex flow cytometry, primary screen (AID 1862; in the data active = percent of DMSO control GFP below about 86%;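 also: lower values mimic rapamycin by blocking the RPL19A rise seen in DMSO cells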); conditions: S. cerevisiae RPL19A-GFP strain, flow cytometry fluorescence, 3 h; at 10 µM; stronger effect = lower value
[2] = TOR pathway GLN3 branch reporter MEP2-GFP changes – S. cerevisiae, multiplex flow cytometry, primary screen (AID 1867;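 active = GFP response, as percent of the DMSO control, above the screen-wide mean plus 3 SD, about 139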;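 also: median GFP channel fluorescence of barcode-gated MEP2-GFP cells measured by flow cytometry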); conditions: S. cerevisiae MEP2-GFP strain, 3 h, at 10 µM, stronger effect = higher value, 100% means same as DMSO wells
[3] = TOR pathway RTG branch CIT2 reporter changes – S. cerevisiae, GFP fusion, multiplex flow cytometry, primary screen (AID 1870;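 active = percent response above a set limit, the screen-wide mean plus 3 SD, cut at about 130% in these data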;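 also: barcoded CIT2-GFP strain pooled with four other GFP strains with rapamycin as positive control; median GFP fluorescence per well over plate mean of DMSO wells so 100% = DMSO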); conditions: S. cerevisiae CIT2-GFP expression, 3 h, at 10 µM, stronger effect = higher value
[4] = TOR pathway LAP4-GFP level changes – S. cerevisiae, multiplex flow cytometry, primary screen (AID 1873;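 active = GFP signal, as percent of the solvent control, above the screen mean plus 3 SD, about 149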); conditions: S. cerevisiae LAP4-GFP expression, 3 h, at 10 µM, stronger effect = higher value
[5] = yeast AGP1-GFP level changes, GLN3 branch – cell-based, multiplex flow cytometry, S. cerevisiae, primary screen (AID 1887;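 active = GFP signal above the screen-wide mean plus 3 SD, that is over about 124.5% of the solvent control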;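 also: AGP1-GFP fusion strain of S. cerevisiae within a five-strain barcoded multiplex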); conditions: 3 h, at 10 µM, stronger effect = higher value
[6] = reduced mouse 2C T cell binding to pMHC/ICAM-1 vesicles – MLPCN validation set, flow cytometry, LFA-1/ICAM-1 modulator project, pilot screen (AID 2523;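 active = response below a set limit, under 55% cells CD8-positive and vesicle-bound, and CD8 cells' 90th-percentile brightness under 279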;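 as to vesicle binding response: mean PE anti-B7-1 fluorescence of CD8+ cells relative to row control; 100% = QL9-loaded vesicles with DMSO vehicle in the same plate row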); conditions: 2C mouse CD8+ T cells, at 7 µM, stronger effect = lower value; double positive events: measured here: CD8+/vesicle+ event percentage
[7] = target: Integrin beta-1 (Homo sapiens) + Integrin alpha-4 (Homo sapiens) (UniProt P13612+P05556); assay: alpha4beta1 integrin LIBS antibody binding reduction – U937 cells, HUTS-21 mAb, flow cytometry, validation set, VLA-4 allosteric modulator project, pilot screen (AID 2674;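 active = inhibition above 50%, about 3 SD of the validation set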;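 also: antibody binding induced by the VLA-4 ligand LDV present at three times its Kd; 0% = LDV ligand with antibody and no compound and 100% = antibody without LDV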); conditions: HUTS-21 LIBS mAb binding, at 6.7 µM, stronger effect = higher value, binding induced by LDV ligand
[8] = calorie-restriction mimetic ROS inhibitors, yeast – validation compound set, pilot screen (AID 2706;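 active = superoxide response below 65% of plate, a cut near 3 SD across the whole screen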;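 also: yeast exposed to compound for one week at 30 degrees C before staining; 100% = mean of all compound wells on the same plate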); conditions: S. cerevisiae aging, superoxide DHE fluorescence; at 10 µM, stronger effect = lower value
[9] = target: Beta-adrenergic receptor kinase 1 (Homo sapiens) (UniProt P25098); assay: GRK2 binders displacing RNA aptamer, biochemical, validation, human GRK2, bead flow cytometry (AID 488806;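 active = aptamer binding inhibition above 30%, about 3 SD of noise from non-fluorescent compounds; inactive = inhibition at or below 30%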); conditions: bead-bound GRK2, FAM-aptamer displacement, at 10 µM, stronger effect = higher value
[10] = target: AP-2 complex subunit beta (Homo sapiens) (UniProt P63010); assay: beta-arrestin/AP2 interaction blockers – biochemical, validation set, GST-AP2 beads, flow cytometry, pilot screen (AID 504541;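 active = inhibition above 54%, about 3 SD of non-fluorescent compounds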;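 also: AP2 carries R879A mutation and is captured from E. coli lysate; bead-bound FITC arrestin peptide fluorescence measuring arrestin peptide binding to AP2; 0% = DMSO wells and 100% = excess unlabeled arrestin peptide control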); conditions: FITC arrestin peptide, at 10 µM, stronger effect = higher value, AP2 beta2 appendage fragment, R879A mutant
[11] = cytosolic pH regulators acting via V-ATPase – S. cerevisiae, pHLuorin, HTS validation (AID 504600; in the data active = response above about 15%;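 also: plate controls were DMSO for no effect and reference compound for full effect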); conditions: V-ATPase proton transport, at 10 µM, stronger effect = higher value
[12] = system: anti-desmoglein-3 scFv antibody binding to human DSG3; assay: blockers of pathogenic pemphigus antibody–desmoglein-3 binding – biochemical, validation compound set, bead-based, flow cytometry, pilot screen (AID 588368;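 active = binding below the plate cutoff, the plate median minus 3 SD, with a reading above zero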;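 also: signal is the median channel fluorescence of bead-bound GFP antibody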); conditions: Protein G beads, DSG3-Fc, scFv-GFP binding, at 10 µM, stronger effect = lower value
[13] = Nile Red efflux blockade in pump-expressing yeast – validation compound set, multiplex, phenotypic, pilot screen (AID 588506);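 also: Nile Red retained in cells so higher fluorescence means more efflux inhibition; 0 = negative control wells and 1 = enniatin B 25 µM full block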; conditions: S. cerevisiae pump-expressing triplex, Nile Red efflux flow cytometry; at 10 µM; stronger effect = higher value; the pumps come from Candida albicans
[14] = target: ATP-binding cassette sub-family B member 6 (Homo sapiens) (UniProt Q9NP58); assay: blockers of ABCB6-driven porphyrin uptake – K562-ABCB6 cells, flow cytometry, validation set, pilot screen (AID 588550;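 active = inhibition above the screen-wide mean plus 3 SD, about 51%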;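 also: 0% = DMSO wells and 100% = benzethonium chloride 70 µM positive control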); conditions: K562-ABCB6 porphyrin accumulation, 1 h, at 10 µM, stronger effect = higher value
[15] = AML differentiation inducers, ER-HoxA9 marrow cells – cell-based, GFP/MAC1 double positive, flow cytometry, validation set, primary screen (AID 588685;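 active = differentiation response of at least 50%, scaled between solvent and reference control, from cells with both markers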;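 also: compound exposure lasts four days before antibody staining and flow analysis; 0% = DMSO wells and 100% = 5 µM fulvestrant positive control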); conditions: stronger effect = higher value, normalized: vehicle 0, fulvestrant 100

Beta-adrenergic receptor kinase 1 (Homo sapiens), sequence (P25098 whole entry, looked up): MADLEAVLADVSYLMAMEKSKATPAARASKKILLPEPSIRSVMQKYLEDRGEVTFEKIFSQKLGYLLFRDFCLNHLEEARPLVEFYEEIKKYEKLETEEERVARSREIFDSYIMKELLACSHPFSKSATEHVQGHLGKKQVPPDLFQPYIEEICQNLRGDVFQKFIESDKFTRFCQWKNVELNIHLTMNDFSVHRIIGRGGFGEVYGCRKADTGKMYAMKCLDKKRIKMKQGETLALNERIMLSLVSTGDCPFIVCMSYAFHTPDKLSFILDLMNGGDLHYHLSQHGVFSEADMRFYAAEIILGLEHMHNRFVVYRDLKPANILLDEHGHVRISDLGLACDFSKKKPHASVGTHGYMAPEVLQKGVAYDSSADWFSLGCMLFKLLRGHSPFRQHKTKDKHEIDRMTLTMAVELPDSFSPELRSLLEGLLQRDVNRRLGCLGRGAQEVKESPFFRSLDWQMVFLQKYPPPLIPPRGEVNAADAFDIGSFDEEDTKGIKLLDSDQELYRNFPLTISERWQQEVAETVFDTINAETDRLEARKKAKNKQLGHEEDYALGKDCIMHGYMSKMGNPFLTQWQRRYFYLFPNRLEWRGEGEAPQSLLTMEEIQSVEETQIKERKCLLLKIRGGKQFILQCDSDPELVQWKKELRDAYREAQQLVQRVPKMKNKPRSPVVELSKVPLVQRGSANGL
Integrin beta-1 (Homo sapiens) + Integrin alpha-4 (Homo sapiens), sequence (P05556 whole entry, looked up): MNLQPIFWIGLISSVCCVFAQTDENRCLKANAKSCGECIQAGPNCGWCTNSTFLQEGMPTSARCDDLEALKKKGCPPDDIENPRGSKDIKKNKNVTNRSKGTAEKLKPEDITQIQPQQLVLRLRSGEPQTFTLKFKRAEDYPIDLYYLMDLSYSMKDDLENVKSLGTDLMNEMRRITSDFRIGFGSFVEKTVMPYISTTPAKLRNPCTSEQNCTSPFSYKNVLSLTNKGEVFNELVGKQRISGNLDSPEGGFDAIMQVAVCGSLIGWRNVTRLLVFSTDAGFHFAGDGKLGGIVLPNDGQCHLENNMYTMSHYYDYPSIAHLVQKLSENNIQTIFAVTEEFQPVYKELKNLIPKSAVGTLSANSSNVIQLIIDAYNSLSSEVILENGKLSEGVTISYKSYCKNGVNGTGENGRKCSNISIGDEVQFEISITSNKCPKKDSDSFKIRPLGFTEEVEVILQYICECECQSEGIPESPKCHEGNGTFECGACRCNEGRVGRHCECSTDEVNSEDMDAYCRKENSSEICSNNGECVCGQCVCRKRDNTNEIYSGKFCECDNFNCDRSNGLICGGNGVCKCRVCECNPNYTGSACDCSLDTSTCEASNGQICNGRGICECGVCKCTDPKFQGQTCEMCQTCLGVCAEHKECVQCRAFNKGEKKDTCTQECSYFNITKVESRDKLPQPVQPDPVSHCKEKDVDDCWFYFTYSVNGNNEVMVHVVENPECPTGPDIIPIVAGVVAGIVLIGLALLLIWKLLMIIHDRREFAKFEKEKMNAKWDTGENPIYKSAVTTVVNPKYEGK
Integrin beta-1 (Homo sapiens) + Integrin alpha-4 (Homo sapiens), sequence (P13612 whole entry, looked up): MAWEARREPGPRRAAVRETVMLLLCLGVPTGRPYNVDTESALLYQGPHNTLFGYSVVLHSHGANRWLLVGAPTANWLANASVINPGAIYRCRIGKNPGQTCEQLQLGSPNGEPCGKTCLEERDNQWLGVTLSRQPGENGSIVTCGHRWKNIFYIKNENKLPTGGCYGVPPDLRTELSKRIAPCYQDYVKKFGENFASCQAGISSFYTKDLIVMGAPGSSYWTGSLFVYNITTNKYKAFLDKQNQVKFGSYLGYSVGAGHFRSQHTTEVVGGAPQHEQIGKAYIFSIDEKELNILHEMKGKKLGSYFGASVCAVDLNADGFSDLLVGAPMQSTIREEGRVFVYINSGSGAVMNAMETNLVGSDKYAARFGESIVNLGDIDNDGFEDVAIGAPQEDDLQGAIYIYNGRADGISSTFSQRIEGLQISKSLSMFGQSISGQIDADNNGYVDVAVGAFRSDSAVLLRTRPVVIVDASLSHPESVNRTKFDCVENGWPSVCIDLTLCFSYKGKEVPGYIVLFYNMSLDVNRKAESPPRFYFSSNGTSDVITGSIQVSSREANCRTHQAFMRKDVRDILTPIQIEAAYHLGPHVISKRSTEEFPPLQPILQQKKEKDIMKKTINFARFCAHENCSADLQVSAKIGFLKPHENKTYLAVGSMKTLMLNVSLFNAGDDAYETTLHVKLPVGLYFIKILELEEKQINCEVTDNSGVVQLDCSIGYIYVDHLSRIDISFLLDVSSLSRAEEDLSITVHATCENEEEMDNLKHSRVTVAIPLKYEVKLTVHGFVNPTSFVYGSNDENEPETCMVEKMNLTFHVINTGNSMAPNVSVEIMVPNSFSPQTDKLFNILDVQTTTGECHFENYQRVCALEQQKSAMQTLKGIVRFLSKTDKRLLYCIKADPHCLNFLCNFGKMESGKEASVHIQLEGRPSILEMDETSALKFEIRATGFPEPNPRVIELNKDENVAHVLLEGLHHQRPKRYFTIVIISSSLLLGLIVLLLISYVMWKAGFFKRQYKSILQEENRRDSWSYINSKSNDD
AP-2 complex subunit beta (Homo sapiens), sequence (P63010 whole entry, looked up, the tested form may be a part, one chain of several): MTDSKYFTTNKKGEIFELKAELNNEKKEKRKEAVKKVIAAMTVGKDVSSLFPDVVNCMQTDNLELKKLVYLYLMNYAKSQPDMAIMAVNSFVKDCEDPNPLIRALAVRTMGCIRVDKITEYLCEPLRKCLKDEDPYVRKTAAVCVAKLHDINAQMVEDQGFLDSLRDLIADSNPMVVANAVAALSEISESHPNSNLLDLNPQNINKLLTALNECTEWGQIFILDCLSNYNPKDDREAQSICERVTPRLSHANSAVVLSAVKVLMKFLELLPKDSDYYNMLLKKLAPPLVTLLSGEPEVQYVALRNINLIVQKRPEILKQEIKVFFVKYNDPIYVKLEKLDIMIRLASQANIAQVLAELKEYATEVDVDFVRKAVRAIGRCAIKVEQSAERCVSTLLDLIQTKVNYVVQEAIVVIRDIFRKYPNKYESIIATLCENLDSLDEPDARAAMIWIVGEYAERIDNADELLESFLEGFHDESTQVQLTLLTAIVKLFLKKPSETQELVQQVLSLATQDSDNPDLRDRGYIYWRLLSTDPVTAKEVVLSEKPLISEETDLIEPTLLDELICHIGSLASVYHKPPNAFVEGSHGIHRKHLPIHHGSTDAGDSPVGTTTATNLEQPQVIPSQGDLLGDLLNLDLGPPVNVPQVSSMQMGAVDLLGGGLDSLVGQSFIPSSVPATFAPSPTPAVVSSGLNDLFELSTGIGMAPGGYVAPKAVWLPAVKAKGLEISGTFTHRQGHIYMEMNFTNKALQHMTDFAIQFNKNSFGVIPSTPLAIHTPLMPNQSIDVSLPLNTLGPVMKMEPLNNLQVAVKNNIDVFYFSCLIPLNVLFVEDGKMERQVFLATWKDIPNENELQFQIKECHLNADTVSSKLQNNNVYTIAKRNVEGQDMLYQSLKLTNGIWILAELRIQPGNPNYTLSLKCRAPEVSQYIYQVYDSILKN
ATP-binding cassette sub-family B member 6 (Homo sapiens), sequence (Q9NP58 whole entry, looked up): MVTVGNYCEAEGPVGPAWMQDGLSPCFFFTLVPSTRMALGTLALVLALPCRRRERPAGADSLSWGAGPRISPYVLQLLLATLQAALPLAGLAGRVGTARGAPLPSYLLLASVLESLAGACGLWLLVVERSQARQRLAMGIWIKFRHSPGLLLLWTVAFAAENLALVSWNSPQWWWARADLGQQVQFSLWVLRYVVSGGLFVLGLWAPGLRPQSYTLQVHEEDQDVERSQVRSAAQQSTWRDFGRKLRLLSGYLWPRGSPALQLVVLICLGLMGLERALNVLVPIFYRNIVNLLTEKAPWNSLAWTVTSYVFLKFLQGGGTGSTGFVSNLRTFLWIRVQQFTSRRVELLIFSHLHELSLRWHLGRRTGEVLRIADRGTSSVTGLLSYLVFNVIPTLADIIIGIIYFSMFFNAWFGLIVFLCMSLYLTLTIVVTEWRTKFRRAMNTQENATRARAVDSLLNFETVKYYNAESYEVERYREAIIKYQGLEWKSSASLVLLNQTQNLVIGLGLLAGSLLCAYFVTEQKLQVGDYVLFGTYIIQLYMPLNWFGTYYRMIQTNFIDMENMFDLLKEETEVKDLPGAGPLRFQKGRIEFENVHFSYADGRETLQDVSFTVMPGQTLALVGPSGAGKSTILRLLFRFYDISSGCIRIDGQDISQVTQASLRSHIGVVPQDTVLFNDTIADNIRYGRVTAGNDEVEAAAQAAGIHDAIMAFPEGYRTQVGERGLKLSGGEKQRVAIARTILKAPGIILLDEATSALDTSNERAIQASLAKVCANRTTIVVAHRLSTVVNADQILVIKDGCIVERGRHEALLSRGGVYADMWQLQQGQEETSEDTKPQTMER

COc1cc2nc(N3CCN(C(=O)C4COc5ccccc5O4)CC3)nc(N)c2cc1OC (stereo not given)
active: superoxide response (% of plate) [8] 57.2%
61.4%: double positive events [6]
inactive: percent of DMSO control GFP [1] 101% | GFP response vs DMSO [2] 108% | percent response of DMSO control [3] 104% | GFP response vs DMSO [4] 110% | GFP response, % of DMSO [5] 116% | vesicle binding response [6] 203% | inhibition [7] -8.78% | aptamer binding inhibition [9] 1% | inhibition [10] 26.5% | response [11] -4.66% | binding (% of control) [12] 108% | efflux inhibition (fraction of control) [13] 0 | inhibition [14] -6% | differentiation response [15] 3.88%

CC1(C)NC(C(=O)O)Cc2c1[nH]c1ccccc21 (stereo not given)
62.5%: double positive events [6]
inactive: percent of DMSO control GFP [1] 112% | GFP response vs DMSO [2] 106% | percent response of DMSO control [3] 109% | GFP response vs DMSO [4] 98.4% | GFP response, % of DMSO [5] 105% | vesicle binding response [6] 175% | inhibition [7] 5.36% | superoxide response (% of plate) [8] 97.5% | aptamer binding inhibition [9] 1% | inhibition [10] 14.4% | response [11] -1.17% | binding (% of control) [12] 112% | efflux inhibition (fraction of control) [13] 0.1 | inhibition [14] 8% | differentiation response [15] -16.4%

CCOc1ccc(NC(=O)N[C@@H](CCSC)C(=O)OC)cc1
inactive: percent of DMSO control GFP [1] 105% | GFP response vs DMSO [2] 106% | percent response of DMSO control [3] 104% | GFP response vs DMSO [4] 96.4% | GFP response, % of DMSO [5] 105% | vesicle binding response [6] 164% | inhibition [7] 5.36% | superoxide response (% of plate) [8] 117% | aptamer binding inhibition [9] 1% | inhibition [10] 5.32% | response [11] 4.65% | binding (% of control) [12] 98.5% | efflux inhibition (fraction of control) [13] -0.47 | inhibition [14] 6% | differentiation response [15] 9.49%
52.6%: double positive events [6]

O=C1OC(c2ccc(O)cc2)(c2ccc(O)cc2)c2ccccc21
62.5%: double positive events [6]
inactive: percent of DMSO control GFP [1] 97.1% | GFP response vs DMSO [2] 102% | percent response of DMSO control [3] 101% | GFP response vs DMSO [4] 103% | GFP response, % of DMSO [5] 100% | vesicle binding response [6] 180% | inhibition [7] 9.09% | superoxide response (% of plate) [8] 99.3% | aptamer binding inhibition [9] 1% | inhibition [10] 28% | response [11] -0.84% | binding (% of control) [12] 103% | efflux inhibition (fraction of control) [13] -0.12 | inhibition [14] 6% | differentiation response [15] -24.4%

CC#C[C@]1(O)CC[C@H]2[C@@H]3CCC4=CC(=O)CCC4=C3[C@@H](c3ccc(N(C)C)cc3)C[C@@]21C
56.3%: double positive events [6]
inactive: percent of DMSO control GFP [1] 103% | GFP response vs DMSO [2] 103% | percent response of DMSO control [3] 110% | GFP response vs DMSO [4] 87.3% | GFP response, % of DMSO [5] 102% | vesicle binding response [6] 187% | inhibition [7] -10.5% | superoxide response (% of plate) [8] 94.9% | aptamer binding inhibition [9] 9% | inhibition [10] 25.2% | response [11] 0.03% | binding (% of control) [12] 94.6% | efflux inhibition (fraction of control) [13] -0.16 | inhibition [14] 3% | differentiation response [15] -16.4%

COC1=CC(=O)CC(C)C12Oc1c(Cl)c(OC)cc(OC)c1C2=O (stereo not given)
42.3%: double positive events [6]
inactive: percent of DMSO control GFP [1] 105% | GFP response vs DMSO [2] 99.9% | percent response of DMSO control [3] 107% | GFP response vs DMSO [4] 103% | GFP response, % of DMSO [5] 98.7% | vesicle binding response [6] 131% | inhibition [7] 8.15% | superoxide response (% of plate) [8] 97.4% | aptamer binding inhibition [9] -1% | inhibition [10] 14.5% | response [11] 0.18% | binding (% of control) [12] 95.9% | efflux inhibition (fraction of control) [13] -0.09 | inhibition [14] 8% | differentiation response [15] -14.7%

COc1ccc2nc(NC(=O)Nc3ccccc3)sc2c1
inactive: percent of DMSO control GFP [1] 105% | GFP response vs DMSO [2] 96.9% | percent response of DMSO control [3] 111% | GFP response vs DMSO [4] 89.3% | GFP response, % of DMSO [5] 96% | vesicle binding response [6] 173% | inhibition [7] 10% | superoxide response (% of plate) [8] 92.7% | aptamer binding inhibition [9] -1% | inhibition [10] 0.98% | binding (% of control) [12] 95.7% | efflux inhibition (fraction of control) [13] -0.47 | inhibition [14] 1% | differentiation response [15] -22.8%
50.6%: double positive events [6]
active: response [11] 70.8%

CC(=O)Oc1ccc2occ(/C=N/c3cc(=O)[nH]c(=S)[nH]3)c(=O)c2c1
66.1%: double positive events [6]
inactive: percent of DMSO control GFP [1] 98% | GFP response vs DMSO [2] 102% | percent response of DMSO control [3] 96.9% | GFP response vs DMSO [4] 91.3% | GFP response, % of DMSO [5] 98.5% | vesicle binding response [6] 181% | inhibition [7] 7.22% | superoxide response (% of plate) [8] 90.5% | aptamer binding inhibition [9] 1% | inhibition [10] 25.5% | response [11] -8.27% | binding (% of control) [12] 103% | efflux inhibition (fraction of control) [13] 0.33 | inhibition [14] 10% | differentiation response [15] 40.2%

O=C(O)c1cccnc1
54.3%: double positive events [6]
inactive: percent of DMSO control GFP [1] 103% | GFP response vs DMSO [2] 105% | percent response of DMSO control [3] 96.9% | GFP response vs DMSO [4] 101% | GFP response, % of DMSO [5] 105% | vesicle binding response [6] 137% | inhibition [7] 13.8% | superoxide response (% of plate) [8] 94.8% | aptamer binding inhibition [9] 4% | inhibition [10] -4.36% | response [11] 4.12% | binding (% of control) [12] 101% | efflux inhibition (fraction of control) [13] 0.29 | inhibition [14] 16% | differentiation response [15] 20.8%

COCCCC/C(=N\OCCN)c1ccc(C(F)(F)F)cc1
active: differentiation response [15] 139%
60.3%: double positive events [6]
inactive: percent of DMSO control GFP [1] 108% | GFP response vs DMSO [2] 108% | percent response of DMSO control [3] 98.8% | GFP response vs DMSO [4] 93.3% | GFP response, % of DMSO [5] 105% | vesicle binding response [6] 182% | inhibition [7] 10% | superoxide response (% of plate) [8] 102% | aptamer binding inhibition [9] -7% | inhibition [10] -0.39% | response [11] 1.1% | binding (% of control) [12] 91.7% | efflux inhibition (fraction of control) [13] 0.18 | inhibition [14] 3%
